Measurements: the supplement of paper PMC12282887
± gives the standard deviation of the averaged measurements.

Tests used:
Test in all cases: promoter activity interaction Z-score (Lux/OD deviation from empty-vector control); higher = stronger promoter induction by the compound
[1] = system: E. coli BW25113 acrABp lux reporter
In short: (§1)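 Four 1:2 dilutions of each compound were tested in biological duplicates on E. coli BW25113 carrying low-copy luxCDABE promoter reporters, either wild type or deleted for one of three genes. Cultures of 40 µl LB Lennox in 384-well plates were kept at 37°C and read for OD600 and luminescence every 30 min for 12 h. Integration windows were 0–8 h for wild type and 1–9 h for deletion strains, and wells under 10% of the median growth value were discarded. The score is a Z-transformed residual of growth-normalised luminescence relative to a control fit.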

[2] = system: E. coli BW25113 marRABp lux reporter
In short: as §1

[3] = system: E. coli BW25113 micFp lux reporter
In short: as §1

[4] = system: E. coli BW25113 ompFp lux reporter
In short: as §1

[5] = system: E. coli BW25113 robp lux reporter
In short: as §1

[6] = system: E. coli BW25113 soxSp lux reporter
In short: as §1

[7] = system: E. coli BW25113 tolCp lux reporter
In short: as §1

[8] = 0.064 µg/ml, genetic background: wild type
[9] = 0.064 µg/ml, genetic background: ΔmarA
[10] = 0.064 µg/ml, genetic background: Δrob
[11] = 0.064 µg/ml, genetic background: ΔsoxS
[12] = 0.13 µg/ml, genetic background: wild type
[13] = 0.13 µg/ml, genetic background: ΔmarA
[14] = 0.13 µg/ml, genetic background: Δrob
[15] = 0.13 µg/ml, genetic background: ΔsoxS
[16] = 0.26 µg/ml, genetic background: wild type
[17] = 0.26 µg/ml, genetic background: ΔmarA
[18] = 0.26 µg/ml, genetic background: Δrob
[19] = 0.26 µg/ml, genetic background: ΔsoxS
[20] = 0.51 µg/ml, genetic background: wild type

C[C@H]1c2cccc(O)c2C(=O)C2=C(O)[C@]3(O)C(=O)C(C(N)=O)=C(O)[C@@H](N(C)C)[C@@H]3[C@@H](O)[C@@H]21 [Doxycycline]
promoter activity interaction Z-score [1, 8]: 0.468 ± 0.23 | promoter activity interaction Z-score [1, 9]: -0.101 ± 0.52 | promoter activity interaction Z-score [1, 10]: 0.667 ± 0.18 | promoter activity interaction Z-score [1, 11]: 0.902 ± 0.18 | promoter activity interaction Z-score [1, 12]: 1.36 ± 0.11 | promoter activity interaction Z-score [1, 13]: 0.0555 ± 0.26 | promoter activity interaction Z-score [1, 14]: 2.17 ± 0.61 | promoter activity interaction Z-score [1, 15]: 2.67 ± 1.3 | promoter activity interaction Z-score [1, 16]: 3.4 ± 0.4 | promoter activity interaction Z-score [1, 17]: -0.561 ± 0.26 | promoter activity interaction Z-score [1, 18]: 3.18 ± 0.3 | promoter activity interaction Z-score [1, 19]: 3.94 ± 0.66 | promoter activity interaction Z-score [2, 8]: 0.973 ± 0.17 | promoter activity interaction Z-score [2, 9]: 2.43 ± 0.098 | promoter activity interaction Z-score [2, 10]: 0.676 ± 0.28 | promoter activity interaction Z-score [2, 11]: 1.01 ± 0.13 | promoter activity interaction Z-score [2, 12]: 2.72 ± 0.47 | promoter activity interaction Z-score [2, 13]: 4.3 ± 0.47 | promoter activity interaction Z-score [2, 14]: 1.1 ± 0.25 | promoter activity interaction Z-score [2, 15]: 2.28 ± 0.13 | promoter activity interaction Z-score [2, 16]: 3.51 ± 0.065 | promoter activity interaction Z-score [2, 17]: 2.23 ± 1.1 | promoter activity interaction Z-score [2, 18]: 0.478 ± 0.55 | promoter activity interaction Z-score [2, 19]: 3.1 ± 0.92 | promoter activity interaction Z-score [2, 20]: 0.833 | promoter activity interaction Z-score [3, 8]: 1.47 ± 0.83 | promoter activity interaction Z-score [3, 9]: 0.45 ± 0.069 | promoter activity interaction Z-score [3, 10]: -0.0978 ± 0.028 | promoter activity interaction Z-score [3, 11]: 0.831 ± 0.11 | promoter activity interaction Z-score [3, 12]: 2.59 ± 0.24 | promoter activity interaction Z-score [3, 13]: 0.672 ± 0.35 | promoter activity interaction Z-score [3, 14]: 0.226 ± 0.065 | promoter activity interaction Z-score [3, 15]: 2.53 ± 0.24 | promoter activity interaction Z-score [3, 16]: 1.58 ± 0.61 | promoter activity interaction Z-score [3, 17]: 1.02 ± 0.22 | promoter activity interaction Z-score [3, 18]: -0.177 ± 0.23 | promoter activity interaction Z-score [3, 19]: 2.84 ± 1.2 | promoter activity interaction Z-score [3, 20]: -0.656 ± 0.6 | promoter activity interaction Z-score [4, 8]: 2.17 ± 0.36 | promoter activity interaction Z-score [4, 9]: 2.03 ± 0.54 | promoter activity interaction Z-score [4, 10]: 2.36 ± 0.68 | promoter activity interaction Z-score [4, 11]: 2.91 ± 0.58 | promoter activity interaction Z-score [4, 12]: 2.54 ± 0.84 | promoter activity interaction Z-score [4, 13]: 1.92 ± 0.47 | promoter activity interaction Z-score [4, 14]: 2.05 ± 0.15 | promoter activity interaction Z-score [4, 15]: 3.33 ± 0.7 | promoter activity interaction Z-score [4, 16]: 0.914 ± 0.97 | promoter activity interaction Z-score [4, 17]: -0.13 ± 1.5 | promoter activity interaction Z-score [4, 18]: -1.55 ± 0.46 | promoter activity interaction Z-score [4, 19]: 2.96 ± 1.1 | promoter activity interaction Z-score [5, 8]: 0.541 ± 0.37 | promoter activity interaction Z-score [5, 9]: 0.726 ± 0.57 | promoter activity interaction Z-score [5, 10]: 0.325 ± 0.7 | promoter activity interaction Z-score [5, 11]: 1.37 ± 0.15 | promoter activity interaction Z-score [5, 12]: -0.332 ± 0.71 | promoter activity interaction Z-score [5, 13]: -0.921 ± 0.38 | promoter activity interaction Z-score [5, 14]: -0.263 ± 1.5 | promoter activity interaction Z-score [5, 15]: 0.43 ± 1.4 | promoter activity interaction Z-score [5, 16]: -1.3 ± 0.03 | promoter activity interaction Z-score [5, 17]: -1.65 ± 0.046 | promoter activity interaction Z-score [5, 18]: -2.35 ± 0.43 | promoter activity interaction Z-score [5, 19]: -1.67 ± 0.45 | promoter activity interaction Z-score [5, 20]: -0.891 ± 0.46 | promoter activity interaction Z-score [6, 8]: 0.306 ± 0.015 | promoter activity interaction Z-score [6, 9]: 0.57 ± 0.091 | promoter activity interaction Z-score [6, 10]: 0.328 ± 0.17 | promoter activity interaction Z-score [6, 11]: 0.664 ± 0.32 | promoter activity interaction Z-score [6, 12]: 0.688 ± 0.29 | promoter activity interaction Z-score [6, 13]: 0.899 ± 0.1 | promoter activity interaction Z-score [6, 14]: 0.658 ± 0.49 | promoter activity interaction Z-score [6, 15]: 1.87 ± 0.49 | promoter activity interaction Z-score [6, 16]: 1.52 ± 0.49 | promoter activity interaction Z-score [6, 17]: 2.111 ± 0.021 | promoter activity interaction Z-score [6, 18]: 0.693 ± 0.49 | promoter activity interaction Z-score [6, 19]: 2.44 ± 1 | promoter activity interaction Z-score [6, 20]: 1.1 ± 0.16 | promoter activity interaction Z-score [7, 8]: 0.271 ± 0.51 | promoter activity interaction Z-score [7, 9]: 1.62 ± 0.076 | promoter activity interaction Z-score [7, 10]: -0.121 ± 0.96 | promoter activity interaction Z-score [7, 11]: 0.793 ± 0.57 | promoter activity interaction Z-score [7, 12]: 0.44 ± 0.19 | promoter activity interaction Z-score [7, 13]: 0.772 ± 1.2 | promoter activity interaction Z-score [7, 14]: 0.309 ± 0.4 | promoter activity interaction Z-score [7, 15]: 2.09 ± 0.67 | promoter activity interaction Z-score [7, 16]: 0.167 ± 0.028 | promoter activity interaction Z-score [7, 17]: 0.714 ± 0.019 | promoter activity interaction Z-score [7, 18]: 2.36 ± 3.6 | promoter activity interaction Z-score [7, 19]: 2.12 ± 1 | promoter activity interaction Z-score [7, 20]: 0.561 ± 1.1
